Hits are enriched below; roughly 17% of the tested compounds scored in any of these assays.
TGFb SMAD3 inh: qHTS for Inhibitors of TGF-b; 410,000 compounds, 1.2% hits; HepG2 CAGA-GFP TGF-b/SMAD3 reporter, GFP fluorescence, 18 h; TGF-beta stimulated, 500 pg/mL final; AID 588855, 2011; Potency, µM (highest dose often 46.1 µM), for inactives: at the highest dose activity, negative = inhibition, most hits filed as inhibitors; further: on the % scale 0 is the no-effect control and ±100 the full control effect; nearly all actives have a fitted effect of over 65% in size
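Cell-based qHTS in HEPG2 carrying a CAGA-GFP Smad reporter; compounds added before 500 pg/mL final TGF-beta, 18 h incubation at 37 degrees C, GFP fluorescence quantified per cell by imaging cytometry.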
ATXN2 expr inh: Primary qHTS for Inhibitors of ATXN expression; 360,000 compounds, 0.72% hits; HEK-293 ATXN2-luciferase reporter, luminescence, 24 h; AID 1745845, 2022; Potency, µM (doses to about 57 µM), without a hit: at the highest dose activity change, negative = inhibition, usual class: inhibitors; further: on the % scale 0 is the no-effect control and ±100 the full control effect; nearly all actives have a fitted effect of over 55% in size
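ATXN2-luciferase reporter cells (luciferase flanked by upstream and downstream ATXN2 gene portions) were treated 24 h at 37 °C with compounds at up to 57 uM. SteadyGlo luminescence gave expression; GF-AFC fluorescence gave viability.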
HepG2 viability: qHTS for Inhibitors of TGF-b: Cytotox Counterscreen | Potency, µM (titrated, usually from 46.1 µM), for the others: top-dose activity change, negative = cytotoxicity, most hits filed as cytotoxic | 410,000 compounds, 0.76% hits | HepG2 CAGA-GFP viability, ATP luminescence, 18 h
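HepG2 CAGA-GFP cells (1000/well, DMEM with 1% FBS) received compound, then TGF-beta at 500 pg/mL final, and were incubated 18 hours at 37 degrees C. Viability was read by CellTiter-Glo luminescence. Media-only wells were set as complete cell-killing and DMSO as no toxicity.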
DT40 TDP1 no CPT: qHTS for Inhibitors of human tyrosyl-DNA phosphodiesterase 1 (TDP1): qHTS in cells in absence of CPT | DT40 Tdp1-/- hTDP1 cells, no CPT, ATP luminescence, 48 h | Potency, µM (titrated, usually from 46.2 µM), inactives show top-dose activity change, negative = growth inhibition, most hits filed as inhibitors | 420,000 compounds, 15% hits; further: on the % scale 0 is the no-effect control and ±100 the full control effect; nearly all actives have a fitted effect of over 55% in size
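A cellular qHTS used chicken DT40 cells lacking endogenous Tdp1 but carrying stably transfected human TDP1. Compounds were applied without camptothecin, and cell growth kinetics were judged by ATP-dependent luminescence after ≥48 hr.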
DT40 TDP1 CPT: qHTS for Inhibitors of human tyrosyl-DNA phosphodiesterase 1 (TDP1): qHTS in cells in presence of CPT | Potency, µM (top dose mostly 46.2 µM), without a hit: at the highest dose activity change, negative = growth inhibition, hits mostly inhibitors | 420,000 compounds, 12% hits | chicken DT40 Tdp1-/-;hTDP1 cells + 20 nM CPT, ATP luminescence, 48 h; further: on the % scale 0 is the no-effect control and ±100 the full control effect; nearly all actives have a fitted effect of over 55% in size
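Chicken DT40 Tdp1-/- cells stably complemented with human TDP1 were seeded at 400 cells/well in medium containing 20 nM camptothecin, exposed to pin-transferred compounds, and grown at 37 °C for at least 48 hr. Viability was read as ATP luminescence.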
S2 tox: Viability Counterscreen for Primary qHTS for Inhibitors of ATXN expression; AID 651635, 2014; 400,000 compounds, 0.49% hits; Potency, µM (titrated, usually from 56.7 µM), hits mostly cytotoxic; S2 cells (HEK-293 line with an ATXN2-luciferase reporter) viability, CellTiter-Fluor protease fluorescence, 24 h; further: nearly all actives have a fitted effect of over 40% in size
* hit, by the source's call; [ ] = dose if it differs, or a comment. The call rests on the fitted dose curve; in most records, active means well fitted curve in the direction sought with a large enough effect; inconclusive means small, poorly fitted or top-dose-only effect, or another doubt; inactive means no such curve, though single readings can be large; an effect the other way counts as inactive or inconclusive. Potency means the concentration at half of the fitted maximal effect.

Cc1ccc2oc3c(c(=O)c2c1)C(c1ccccc1F)N(CCCN1CCOCC1)C3=O (stereo not given) was read as TGFb SMAD3 inh -26%, ATXN2 expr inh 14%, HepG2 viability 0%, DT40 TDP1 no CPT 18µM*, DT40 TDP1 CPT inconclusive and S2 tox inactive.
NC(=O)c1ncn([C@@H]2O[C@H](CNC(=O)[C@H](N)CSCc3ccccc3)[C@@H](O)[C@H]2O)n1 was read as TGFb SMAD3 inh 17%, ATXN2 expr inh 9%, HepG2 viability 2%, DT40 TDP1 no CPT 12%, DT40 TDP1 CPT 18% and S2 tox inactive.
For N#Cc1cccc(-c2cncnc2-n2ccnc2)c1 the results were DT40 TDP1 no CPT 15% and DT40 TDP1 CPT 6%.
O=C(O)c1cccc(C(=O)Nc2cccc(NC(=O)C3CCCO3)c2)c1 (stereo not given) was read as TGFb SMAD3 inh 9%, ATXN2 expr inh inconclusive, HepG2 viability 0%, DT40 TDP1 no CPT 2%, DT40 TDP1 CPT -2% and S2 tox inactive.
`O=C(Nc1ccc(Br)cc1F)N1CCC(CN2CCc3ccccc3C2)CC1` gave TGFb SMAD3 inh -6%, HepG2 viability -31%, DT40 TDP1 no CPT inconclusive and DT40 TDP1 CPT inconclusive.
O=C(CCCN1C(=O)/C(=C\c2ccccc2)SC1=S)Nc1ccc(O)cc1 was read as TGFb SMAD3 inh inconclusive, ATXN2 expr inh 18%[11.3 µM], HepG2 viability -7%, DT40 TDP1 no CPT 15µM*, DT40 TDP1 CPT inconclusive and S2 tox inactive.
Cc1ccccc1NC(=O)CCN1CCN(CCO)CC1 was read as TGFb SMAD3 inh 3%, ATXN2 expr inh -7%, HepG2 viability 27%, DT40 TDP1 no CPT 11%, DT40 TDP1 CPT 20% and S2 tox inactive.
`Cc1cc(C)nc(SCC(=O)Nc2ncc(Cc3cccc(Cl)c3)s2)n1` gave TGFb SMAD3 inh inconclusive, ATXN2 expr inh -21%, HepG2 viability -44%, DT40 TDP1 no CPT 18µM*, DT40 TDP1 CPT inconclusive and S2 tox inconclusive.
CC(C)C[C@H]1CNC(=S)N1CC1CCCN1C[C@H](Cc1ccccc1)N1C[C@H](Cc2ccccc2)N(CC2CCCCC2)C1=S (stereo not given in full) was read as TGFb SMAD3 inh 4%, ATXN2 expr inh -27%, HepG2 viability 26%, DT40 TDP1 no CPT inconclusive, DT40 TDP1 CPT inconclusive and S2 tox inconclusive.
`Cc1nn(C)c(Oc2cccc(Cl)c2)c1C(=O)Nc1ccc(F)cc1` gave TGFb SMAD3 inh 1%, ATXN2 expr inh -11%, HepG2 viability -2%, DT40 TDP1 no CPT -17%, DT40 TDP1 CPT -21% and S2 tox inactive.
CNC(=O)c1c(NC(=O)c2cc(=O)c3cc(C)c(C)cc3o2)sc2c1CCCC2 was read as TGFb SMAD3 inh 5%, ATXN2 expr inh -6%, HepG2 viability 2%, DT40 TDP1 no CPT -5%, DT40 TDP1 CPT -4% and S2 tox inactive.
Screening COc1cccc(-c2csc(N3CCN(C(=S)NCC(C)C)CC3)n2)c1 returned TGFb SMAD3 inh inconclusive, ATXN2 expr inh inconclusive, HepG2 viability -28%, DT40 TDP1 no CPT inconclusive, DT40 TDP1 CPT 18µM* and S2 tox inactive.
For CC(C)NC(=O)c1cc2cc([N+](=O)[O-])ccc2s1 the results were TGFb SMAD3 inh inconclusive, ATXN2 expr inh -10%, HepG2 viability -5%, DT40 TDP1 no CPT 15µM*, DT40 TDP1 CPT inconclusive and S2 tox inactive.
CC(=O)Nc1cc(-c2ccc(CO)cc2)cn2c(-c3ccc(F)cc3)cnc12 was read as TGFb SMAD3 inh 1%, ATXN2 expr inh 4%, HepG2 viability -26%, DT40 TDP1 no CPT 16µM*, DT40 TDP1 CPT 16µM* and S2 tox inactive.
